# Bioassay records deposited in PubChem BioAssay by several laboratories.
# Beta cell apopt = inhibitors of cytokine-induced beta cell apoptosis, primary screen, luminescence. INS-1E cytokine-induced death, ATP luminescence, 48 h; percent of positive-control rescue, neutral wells zero. protection from apoptosis, % (concentration not given with the values). 300,000 compounds, 0.8% hits;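 active means Every replicate reaches about 75%, or at least half do and their mean reaches it too, limit read from the data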;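 further: 0% = cytokine-treated negative control wells and 100% = positive control rescue; higher means more ATP so stronger rescue from cytokine killing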
# Gli-Sufu block = Gli-Sufu pathway antagonists, primary screen, luciferase luminescence, Sufu-KO-LIGHT cells, uHTS. inhibition, % at 5 µM. 340,000 compounds, 0.74% hits. Sufu-KO-LIGHT fibroblasts, Gli luciferase reporter luminescence. AID 588413, 2011;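 active means inhibition above about 55%, limit read from the data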;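 further: 0% = DMSO-treated cells and 100% = wells with medium but no cells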
# 697 NFkB inh = inhibitors of PMA/ionomycin-induced NF-kB reporter, 697 cells, primary screen, B-cell NF-kB inhibitor project, cell-based, luminescence, uHTS. 697 B-cell NF-kB luciferase reporter, 16 h. inhibition, % at 4 µM. 330,000 compounds, 0.33% hits. AID 435022, 2010; in the data active means inhibition above about 35%
# Mdm2-MdmX inh = inhibitors of human Mdm2-MdmX association, primary screen, cell-based, luminescence, split luciferase, SaOS-2, uHTS. Protein Mdm4 (Homo sapiens) + E3 ubiquitin-protein ligase Mdm2 (Homo sapiens), …. SaOS-2 split-luciferase Mdm2/MdmX complementation. inhibition, % at 8 µM. 330,000 compounds, 3% hits;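 active means inhibition of at least 50% at 8 µM in the primary screen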
# Target sequence (O15151 whole entry, looked up): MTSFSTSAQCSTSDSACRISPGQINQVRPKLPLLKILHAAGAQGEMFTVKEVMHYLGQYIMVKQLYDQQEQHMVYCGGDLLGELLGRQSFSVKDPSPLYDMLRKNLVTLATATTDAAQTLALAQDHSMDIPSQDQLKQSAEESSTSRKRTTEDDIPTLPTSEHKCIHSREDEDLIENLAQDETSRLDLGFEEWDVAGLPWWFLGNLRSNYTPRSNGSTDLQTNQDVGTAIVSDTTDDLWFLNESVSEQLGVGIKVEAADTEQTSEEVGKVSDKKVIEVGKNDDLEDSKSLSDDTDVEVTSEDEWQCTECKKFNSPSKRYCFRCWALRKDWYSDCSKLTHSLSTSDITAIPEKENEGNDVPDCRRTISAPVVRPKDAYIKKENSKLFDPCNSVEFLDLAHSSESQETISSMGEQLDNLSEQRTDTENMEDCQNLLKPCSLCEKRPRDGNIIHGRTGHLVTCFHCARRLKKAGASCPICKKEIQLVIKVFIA
# Target sequence (Q00987 whole entry, looked up): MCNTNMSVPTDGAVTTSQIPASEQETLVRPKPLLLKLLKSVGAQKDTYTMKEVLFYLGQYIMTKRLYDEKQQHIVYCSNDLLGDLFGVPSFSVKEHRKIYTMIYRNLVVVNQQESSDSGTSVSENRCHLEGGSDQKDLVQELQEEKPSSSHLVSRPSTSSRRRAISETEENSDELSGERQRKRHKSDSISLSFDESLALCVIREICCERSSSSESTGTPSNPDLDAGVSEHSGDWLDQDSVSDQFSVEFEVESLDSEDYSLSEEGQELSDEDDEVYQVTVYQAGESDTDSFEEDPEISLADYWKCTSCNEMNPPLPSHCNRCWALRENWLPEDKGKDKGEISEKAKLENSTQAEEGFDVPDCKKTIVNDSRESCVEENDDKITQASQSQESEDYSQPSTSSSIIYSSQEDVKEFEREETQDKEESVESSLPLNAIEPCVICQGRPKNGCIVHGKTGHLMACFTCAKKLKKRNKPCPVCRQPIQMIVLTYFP
# CSC inhib = cancer stem cell viability inhibitors, primary screen, luminescence | cancer stem cell-like cells viability | inhibition, % at 7.5 µM | 300,000 compounds, 1.1% hits | AID 2717, 2010; in the data active means inhibition above about 75%; tested in HMLE shEcad cells
# Jurkat NFkB inh = inhibitors of induced NF-kB luciferase reporter, primary screen, TCR NF-kB activation inhibitor project, cell-based, luminescence, uHTS; AID 435003, 2010; inhibition, % at 4 µM; Jurkat, PMA/ionomycin-induced NF-kB luciferase reporter; 330,000 compounds, 0.53% hits; in the data active means inhibition above about 50%
# Mdm2-MdmX conf = Mdm2-MdmX complex disruptors, retested hits, confirmation, luminescence, single concentration. inhibition, % at 8 µM. Mdm2-MdmX binding, luminescent assay. 10,000 compounds, 55% hits. AID 489028, 2010. shares compounds with Mdm2-MdmX inh; in the data active means inhibition above about 40%
# FLuc counter = full-length luciferase signal inhibition, confirmation, counter-screen for Mdm2/MdmX interaction inhibitor project, cell-based, single concentration, SaOS-2; shares compounds with Mdm2-MdmX inh; SaOS-2 full-length luciferase counterscreen, luminescence; inhibition, % at 8 µM; 6,200 compounds, 77% hits; AID 504607, 2011;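 active means mean inhibition at 8 µM reaching about 37%, which flags the compound as non-specific, limit read from the data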;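 further: p53-null SaOS-2 cells with luciferase driven by a doxycycline-inducible promoter; compound on cells about two nights before reading with doxycycline added after day one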
# Gli antag conf = Gli-SUFU pathway antagonists, confirmation, single concentration, luciferase luminescence, Sufu-KO-LIGHT cells | 2,500 compounds, 40% hits | shares compounds with Gli-Sufu block | Gli luciferase reporter | AID 602428, 2012 | inhibition, % at 5 µM;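 active means mean inhibition at 5 µM reaching about 45%, limit read from the data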;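 further: plate controls were DMSO-treated cells for no effect and wells lacking cells for full effect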
# SufuKO cytotox = cytotoxicity in Sufu-KO-LIGHT cells, confirmation, cytotoxicity control for Gli-SUFU antagonist project, cell-based, ATP luminescence, single concentration. cytotoxicity, % at 5 µM. 2,500 compounds, 32% hits. shares compounds with Gli-Sufu block;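 active means mean cytotoxicity at 5 µM above about 25%, limit read from the data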;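 further: cells exposed to compound overnight for roughly 16 to 18 hours; plate controls were DMSO wells with cells for no effect and medium without cells for full effect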
# Wnt3a counter = Wnt3a reporter signal inhibition, confirmation, counter-screen for Gli-SUFU antagonist project, Wnt-LIGHT cells, luminescence, single concentration. 2,500 compounds, 20% hits. AID 651995, 2013. shares compounds with Gli-Sufu block. inhibition, % at 6.25 µM. Wnt3a-driven luciferase reporter;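 active means mean inhibition above about 25%, limit read from the data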
# Active calls of the source: *; nt = not tested or not shown. Rows were chosen to be rich in hits. Some 4.5% of all compounds tested hit in one or more screens of this group.
SMILES,Beta cell apopt,Gli-Sufu block,697 NFkB inh,Mdm2-MdmX inh,CSC inhib,Jurkat NFkB inh,Mdm2-MdmX conf,FLuc counter,Gli antag conf,SufuKO cytotox,Wnt3a counter
Cc1cc2c(cc(C(=O)OCC(=O)NCc3cccs3)n2C(C)C)o1,-1,50,-60,63*,66,35,50*,77*,31,56*,-36
Cc1cc(Nc2cccc(Cl)c2)nc(NCc2ccccc2)n1,107*,74*,-32,59*,108*,-7,40,62*,52*,32*,-9
CCOC(=O)c1sc(NC(=O)c2cccc(S(=O)(=O)N3CCc4ccccc43)c2)c(C#N)c1C,73,73*,-11,89*,44,4,30,nt,78*,16,72*
O=C(O)CN1C(=O)/C(=C/c2ccccc2Cl)Oc2ccccc21,-4,4,2,-9,-24,1,nt,nt,nt,nt,nt
O=S(=O)(NCCc1ccccc1)c1ccc(-n2cnnn2)cc1,-1,54,13,21,-5,29,nt,nt,17,1,-4
COc1ccc(-n2ncc3c(N(C)C4CCCCC4)ncnc32)cc1,-5,60*,-162,88*,19,-5,92*,102*,80*,77*,99*
O=C(Nc1cccc(-c2cn3ccccc3n2)c1)c1cnccn1,2,-31,-77,-31,1,-16,nt,nt,nt,nt,nt
COc1cc(Nc2c3ccccc3nc3ccccc23)cc(OC)c1OC,38,61*,-13,86*,31,36,55*,62*,31,16,-43
O=C(N[C@@H]1C/C=C\C[C@H](CC(=O)N(CCO)Cc2ccccc2)C(=O)NC[C@@H](c2ccccc2)OC1=O)OCC1c2ccccc2-c2ccccc21,26,67*,7,51*,nt,-4,7,nt,65*,26*,-6
Cc1ccc(Cl)cc1NC(=O)c1cc2ccccc2cc1O,104*,61*,-14,93*,28,13,97*,52*,71*,26*,56*
COc1ccc(CCNC(=O)C2CCCN(S(=O)(=O)N3CCCCCC3)C2)cc1OC (stereo not given),1,54,8,33,9,-1,nt,nt,14,6,5
COC(=O)C(Cc1ccccc1)NCC(=O)Nc1cccc(Cl)c1C (stereo not given),-3,10,1,12,-14,12,nt,nt,nt,nt,nt
O=S(=O)(Nc1cccc(S(=O)(=O)N2CCCCCC2)c1)c1ccc(F)cc1F,0,4,8,3,-7,8,nt,nt,nt,nt,nt
O=S(=O)(Nc1nc2ccccc2nc1Nc1ccc2c(c1)OCO2)c1ccc(F)cc1,27,58*,-29,50*,0,-6,27,nt,58*,16,51*
Cc1cccc(CSC(Nc2ccc(F)cc2)=C(C#N)C#N)c1,106*,56*,-8,94*,-26,8,89*,50*,62*,24,52*
CN(CC(=O)Nc1ccccc1C(F)(F)F)C(=O)c1cc([N+](=O)[O-])ccc1N1CCOCC1,2,9,-12,-6,-16,-14,nt,nt,nt,nt,nt
COc1ccc(-c2cc(N)n(S(=O)(=O)c3ccc(C)cc3)n2)c(OC)c1,-9,6,7,-6,-2,-2,nt,nt,nt,nt,nt
CC(=O)Nc1ccc(SCC(=O)c2cc(C)n(-c3ccccc3)c2C)cc1,-1,51,-90,65*,84*,-27,79*,94*,70*,6,77*
COc1ccc(/C=N\N2CCN(Cc3ccccc3Cl)CC2)cc1,-1,50,3,3,17,-3,nt,nt,12,16,-27
O=C1c2cccc([N+](=O)[O-])c2C(=O)N1c1c[nH]c(=O)[nH]c1=O,-3,-19,11,23,2,-3,nt,nt,nt,nt,nt
O=C(OCc1c(-c2ccccc2)ncc2ccccc12)c1ccccc1C(F)(F)F,1,23,-16,28,60,-12,nt,nt,nt,nt,nt
Cc1nc2ccccc2c(N)c1C(=O)/C=C/c1ccccc1,8,61*,-35,76*,45,14,33,75*,15,-2,-55
CC(Sc1nnc(C2CC2)n1C1CC1)C(=O)c1ccc(F)cc1 (stereo not given),-3,4,16,4,nt,-14,nt,nt,nt,nt,nt
CCOc1c(CNCCN2CCOCC2)cccc1OC,-3,52,14,12,-8,7,nt,nt,30,-1,23
Cc1cc(SC#N)cc(C)c1NC(=O)CCl,1,51,0,59*,30,21,49*,34,46*,50*,19
SMILES,Beta cell apopt,Gli-Sufu block,697 NFkB inh,Mdm2-MdmX inh,CSC inhib,Jurkat NFkB inh,Mdm2-MdmX conf,FLuc counter,Gli antag conf,SufuKO cytotox,Wnt3a counter
Cc1cccc(-n2c(O)c(C=NC3CCS(=O)(=O)C3)c3ccccc3c2=O)c1C (stereo not given),3,9,17,32,-5,-8,nt,nt,nt,nt,nt
O=C(N[C@@H]1C/C=C\C[C@@H](CC(=O)N(CCO)Cc2ccccc2)C(=O)NC[C@H](c2ccccc2)OC1=O)OCC1c2ccccc2-c2ccccc21,11,59*,-7,61*,nt,19,11,nt,62*,23,16
COCCn1c(C)cc(C2=NNC(=Nc3ccccc3)SC2)c1C,-6,54,-126,62*,-4,-37,73*,81*,12,40*,19
Cc1ccc(N(C)S(=O)(=O)c2c(C)noc2/C=C/N(C)C)cc1,-8,-6,-18,13,17,18,nt,nt,nt,nt,nt
CCOC(=O)[C@H]1[C@H]2COc3cc(OC)ccc3[C@@H]2N2C(=O)c3cc(OC)c(OC)cc3NC(=O)[C@@]12C,0,16,-5,-4,10,1,nt,nt,nt,nt,nt
Cc1ccc2c(c1)CCCN2C(=O)CCc1nc2ccccc2c(=O)[nH]1,3,90*,-62,53*,nt,48,60*,49*,22,55*,-12
Cc1cc(Br)c(NC(=O)COC(=O)C2CCCCC2)c(Br)c1,-3,6,5,-16,-35,-5,nt,nt,nt,nt,nt
